Compounds with a hit are over-represented: about 2.3% of the library has one in this group of screens.
FUS suppressor: qHTS for Suppressors of FUS Proteinopathy: Primary screen using FUS-linked yeast assay | S. cerevisiae FUS-expressing, growth rescue, OD600, 24 h | Potency, µM (highest dose often 76.6 µM), usual class: activators | 0.24% of 390,000 active | AID 1347120, 2019;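 also: potency is read from the fitted curve at half-maximal effect; plate controls were DMSO vehicle for no effect and reference control for full effect; nearly all actives have a fitted effect of over 55% in size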
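Toxicity suppression screen in FUS-yeast. Cells induced with 2% galactose, starting OD 0.005, treated 24hr at 30C with compounds at multiple final concentrations; growth by OD600.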
TDP43 rescue: qHTS of TDP-43 Inhibitors | TDP-43 expressing yeast growth rescue, BacTiter-Glo, 24 h | Potency, µM (series often up to 46.1 µM), without a hit: at the highest dose growth rescue (activation), usual class: activators | 1.8% of 410,000 active; also: potency is read from the fitted curve at half-maximal effect; % of control where 0% means no effect; nearly all actives have a fitted effect of over 50% in size
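In this qHTS, compounds that restore growth of yeast expressing TDP-43 appear as activators. Cells (OD600=0.02, galactose medium, raffinose-pregrown) are incubated with compound 24 hr at 30 deg C and growth is quantified by BacTiter-Glo.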
aSyn rescue: qHTS of alpha-syn Inhibitors; Yeast expressing alpha-synuclein, growth rescue, BacTiter-Glo, 24 h; Potency, µM (top dose mostly 46.1 µM), inactives show at the highest dose growth rescue (activation), hits mostly activators; 0.14% of 370,000 active; also: potency is read from the fitted curve at half-maximal effect; % of control where 0% means no effect; nearly all actives have a fitted effect of over 65% in size
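Screening used galactose-induced yeast with toxic alpha-synuclein levels, exposed to compound for 24 hr at 30 deg C. Cell growth, read with BacTiter-Glo luminescence, gave the measured signal.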
MmCpn inh: Inhibitors of TCP-1 ring complex (TRiC) of Methanococcus maripaludis (MmCpn): qHTS; Chaperonin Mm-Cpn (Methanococcus maripaludis); purified Mm-Cpn ATPase, ADP Transcreener TR-FRET; Potency, µM (doses to about 76.9 µM), inactives show at the highest dose activity, negative = inhibition, usual class: inhibitors; 0.031% of 330,000 active; also: potency is read from the fitted curve at half-maximal effect; % is scaled to controls: 0 for no effect and ±100 for the full control effect; nearly all actives have a fitted effect of over 80% in size
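25 nM Mm-CPN + cpd, 10 min 37°C; + 10 uM ATP, 30 min 37°C; buffer 30 mM Tris pH 7.4, 100 mM KCl, 5 mM MgCl2, 1 mM DTT; Transcreener ADP HTRF detection 30 min RT.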
Abeta yeast res: qHTS for compounds that reverse cellular toxicity of Amyloid beta (A-beta) peptide in yeast: Primary Screen; 0.063% of 410,000 active; yeast expressing A-beta42, growth rescue, OD600, 48 h; response scale: 0% DMSO, 100% iron-clioquinol control; Potency, µM (highest dose often 46.1 µM), most hits filed as activators; also: potency is read from the fitted curve at half-maximal effect; nearly all actives have a fitted effect of over 55% in size
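Growth rescue measured by 600 nm absorbance after 48 h yeast culture at 30 C with compound. Values normalized between DMSO and an equimolar ferric chloride plus clioquinol control.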
CCT chaperon mod: High-Throughput Screening for Modulators of Cytosolic Chaperonin Activity; activity change, % (concentration not given with the values), hits read low; purified chaperonin ATPase assay, HTRF ADP detection, 30 min; AID 651819, 2012; 0.3% of 360,000 active; in the data active = activity change below about -30%; also: % is scaled to controls: 0 for no effect and ±100 for the full control effect
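First, chaperonin was dispensed at 40 nM or 20 nM final depending on batch activity. Next, compounds were pinned at 76 uM and ATP added at 10 uM. After 30 min at 37 °C, ADP detection reagents ran 30 min at ambient temperature.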
* marks the source's active call; other numbers are inactive results; [ ] = remark or other dose. Unless noted, calls follow the shape of the dose curve; as a rule, active = well fitted curve in the direction sought with a large enough effect; inconclusive = small, poorly fitted or top-dose-only effect, or another doubt; inactive = no such curve, though single readings can be large; an effect the other way counts as inactive or inconclusive.

Results for Cc1ccc2cccc(SCC(=O)Nc3ccc(F)cc3)c2n1 ?
FUS suppressor: inactive; TDP43 rescue: -6.9%; aSyn rescue: 7.3%; MmCpn inh: -5.5%; Abeta yeast res: inactive; CCT chaperon mod: -73.8*

How did N#Cc1ccc(/C=C2\C=Cc3ccccc32)cc1 do in these assays?
aSyn rescue: -9.5%

How did Cc1nc(-c2ccccc2)sc1-c1ccn[nH]1 do in these assays?
FUS suppressor: inactive; TDP43 rescue: 14.1µM*; aSyn rescue: -20.1%; MmCpn inh: -9.2%; Abeta yeast res: inactive; CCT chaperon mod: -0.7

Results for CCC[n+]1c(/C=C/c2c(OC)cc(OC)cc2OC)ccc2ccccc21 ?
aSyn rescue: -24.0%

How did CC(C)(C)[C@@H]1CCC(=O)N(CC[C@H](Sc2ccccc2)c2ccccc2)CC1 do in these assays?
FUS suppressor: inactive; TDP43 rescue: -19.3%; aSyn rescue: -0.6%; MmCpn inh: -2.5%; Abeta yeast res: inactive; CCT chaperon mod: 1.6

How did COc1ccc(-n2c(C)cc(C(=O)CCl)c2C)cc1 do in these assays?
FUS suppressor: inactive; TDP43 rescue: 3.16µM*; aSyn rescue: 11.3%; MmCpn inh: 1.9%; Abeta yeast res: inactive; CCT chaperon mod: -2.0

How did CC(=O)Nc1ccc(NS(=O)(=O)c2cccc3ccccc23)cc1 do in these assays?
FUS suppressor: inactive; TDP43 rescue: 2.3%; aSyn rescue: 2.7%; MmCpn inh: -0.4%; Abeta yeast res: inactive; CCT chaperon mod: -0.7

How did COc1cc(CNc2ncnc3c2ncn3[C@H]2CN(Cc3cccc4ccccc34)C[C@@H](CO)O2)cc(OC)c1OC do in these assays?
FUS suppressor: 28.2µM*; TDP43 rescue: 0.7%; aSyn rescue: 3.3%; Abeta yeast res: inactive; CCT chaperon mod: -0.9

Results for Cc1ccc2c(C(=O)N3CCN(c4ccccc4)CC3)cc(-c3cccnc3)nc2c1C ?
FUS suppressor: inactive; TDP43 rescue: inconclusive; aSyn rescue: 9.9%; MmCpn inh: -2.2%; Abeta yeast res: inactive; CCT chaperon mod: -42.7*

Results for CCCCCCCCCCCCOC(=O)N1CCN(/[N+]([O-])=N/Oc2ccc([N+](=O)[O-])cc2[N+](C)=O)CC1 ?
aSyn rescue: -46.6%

Results for CCc1ccc(CCNC(=O)OC2CC3CC2[C@H]2CCCCN2[C@H]3Cc2ccccc2)cc1 (some centres not stated) ?
FUS suppressor: inactive

Results for COc1ccc(-c2noc(-c3cccc(OC)c3OC)n2)cc1 ?
FUS suppressor: inactive; TDP43 rescue: 22.2%; Abeta yeast res: inactive

How did Cc1cc(C(=O)Nc2cccc3c2O[C@@H](CN(C)S(=O)(=O)c2ccccc2)[C@H](C)CN([C@@H](C)CO)C3=O)n(C)n1 do in these assays?
FUS suppressor: inactive; TDP43 rescue: 5.7%; aSyn rescue: -1.3%; MmCpn inh: -1.0%; Abeta yeast res: inactive; CCT chaperon mod: -2.9

What do the screens show for `Cc1ccc(-c2c(C(=O)NCC(C)C)oc(=O)c3ccccc23)cc1`?
FUS suppressor: inactive

Results for Cc1cc(/C=C2\SC(=S)NC2=O)c(C)n1-c1cccc(O)c1 ?
FUS suppressor: inactive; TDP43 rescue: 5.2%; aSyn rescue: 1.1%; MmCpn inh: -1.2%; Abeta yeast res: inactive; CCT chaperon mod: -1.4

What do the screens show for `COc1ccc2c(c1)CC(C(=O)NCCN1CCN(c3cccc(Cl)c3)CC1)CO2` (configuration not stated)?
FUS suppressor: inactive; TDP43 rescue: 0.9%[9.22 µM]; Abeta yeast res: inactive
